Bioassay records from PubChem BioAssay.
In the library only some 1.2% were active in any assay of this set; here they are far more common.
rTrxR1 inhibitor = inhibitors of rat thioredoxin reductase 1; hit rate 1% among 390,000; O89049; Potency, µM (top dose mostly 114 µM), actives largely listed as inhibitors; recombinant rTrxR1, NADPH fluorescence consumption, selenite substrate; note: nearly all actives have a fitted effect of over 65% in size
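Rat TrxR1 (90 nM in the dispensed reagent) was pre-reduced with 400 uM NADPH for 5 min at room temperature, then incubated with compound for 15 min. After 400 uM selenite was added, NADPH fluorescence (Ex 340/Em 450 nm) was followed for 8 min.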
NPSR antag = antagonists of human neuropeptide S receptor cAMP signaling | Q6W5P4 | CHO-NPSR cells, cAMP TR-FRET, antagonist mode | Potency, µM (series often up to 38.3 µM), actives largely listed as inhibitors | hit rate 1% among 220,000 | AID 1461; note: nearly all actives have a fitted effect of over 50% in size
Target sequence (Q6W5P4 whole entry, looked up): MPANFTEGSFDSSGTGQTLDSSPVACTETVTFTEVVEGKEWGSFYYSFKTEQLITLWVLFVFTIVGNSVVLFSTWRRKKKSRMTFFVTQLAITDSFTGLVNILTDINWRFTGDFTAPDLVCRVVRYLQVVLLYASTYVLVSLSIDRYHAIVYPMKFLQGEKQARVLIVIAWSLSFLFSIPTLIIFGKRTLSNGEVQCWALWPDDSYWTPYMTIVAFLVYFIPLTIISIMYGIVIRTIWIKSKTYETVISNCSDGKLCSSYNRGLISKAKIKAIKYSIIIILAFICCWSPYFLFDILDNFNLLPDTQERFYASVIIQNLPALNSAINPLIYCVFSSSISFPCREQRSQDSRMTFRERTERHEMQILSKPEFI
GALK inh = galactokinase (human) inhibition; P51570; Purified GALK, Kinase-Glo residual ATP luminescence; Potency, µM (titrated, usually from 57.5 µM), hits mostly inhibitors; hit rate 0.007% among 270,000; AID 1868
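The enzyme phosphorylates galactose (100 uM) using ATP (35 uM); inhibition is detected as higher residual ATP, quantified by bioluminescence after 1 h reaction at room temperature, pH 8.0.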
TrxR1 substrate = substrates of rat thioredoxin reductase 1. O89049. Potency, µM (top dose mostly 114 µM). hit rate 0.01% among 390,000. purified TrxR1 substrate turnover, NADPH consumption readout; note: nearly all actives have a fitted effect of over 50% in size
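Rat TrxR1, dispensed at 90 nM, was prereduced with 400 uM NADPH (final) for 5 min at ~22 deg C, then incubated with compound 15 min before 400 uM selenite. A first-read NADPH fluorescence drop versus no-compound background flagged substrates.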
Numbers stand for hits; – = inactive; ? = inconclusive; · = no result given; ! = a repeat was not active; [ ] = dose if it differs, or a comment. Calls come from the whole dose curve; as a rule, active = well fitted curve in the direction sought with a large enough effect; inconclusive = small, poorly fitted or top-dose-only effect, or another doubt; inactive = no such curve, though single readings can be large; an effect the other way counts as inactive or inconclusive.

SMILES | rTrxR1 inhibitor | NPSR antag | GALK inh | TrxR1 substrate
CCOC(=O)C1=C(c2ccccc2)N=c2s/c(=C\c3ccc(O)cc3)c(=O)n2C1c1cccs1 (stereo unspecified) | – | 10µM | – | –
Cc1cc(C)c(C(=O)N2CCCC(CNS(=O)(=O)c3cccs3)C2)o1 (stereo unspecified) | – | · | – | –
O=C(CC1C(=O)NCCN1Cc1cccc(Oc2ccccc2)c1)NCCc1ccccn1 (stereo unspecified) | – | – | – | –
CCCc1cc(Nc2c(C)n(C)n(-c3ccccc3)c2=O)n2c(nc3ccccc32)c1C#N | ? | ? | – | –
O=[N+]([O-])C(=C1SCCS1)C(=C(Cl)Cl)N1CCCCC1 | – | – | – | –
C#CCOCCOCCOCCNc1nc(N2CCN(C(=O)C([C@@H](C)CC)n3cc(C(N)COC(=O)C(F)(F)F)nn3)CC2)nc(N2CCN(C(=O)[C@H](CCCCN)n3cc(C(N)[C@H](C)CC)nn3)CC2)n1 (stereo partly specified) | 50µM | · | · | –
O=c1[nH]c(-c2ccc(-c3cccc(Cl)c3)o2)nc2ccccc12 | 50µM | · | · | –
Cc1ccc(-n2c(=S)[nH]c3sc4c(c3c2=O)CCC4)cc1 | – | 7.94µM | – | –
CC(=O)NC(Cc1ccc(Cl)cc1)C(=O)NCC(N)C(=O)c1ccccc1 (stereo unspecified) | – | · | · | –
CC1(C)CC(=O)C2=C(C1)N(c1ccccc1)C(N)=C(C#N)C2c1ccccc1 (stereo unspecified) | – | – | – | –
C1=Cc2ccccc2/C1=C\c1cc[cH-]c1.[Fe+2].c1cc[cH-]c1 | 3.2µM | · | · | –
O=C(/C=C/c1ccc([N+](=O)[O-])cc1)Oc1ccc(/C=N/NC(=O)c2ccncc2)cc1 | 35.5µM | · | – | –
O=C1CCC(C(=O)N2CCSCC2)CN1Cc1ccc(Cl)cc1 (stereo unspecified) | 44.7µM | · | – | –
Cc1ccc(N/C(N)=N/c2nc3c(c(=O)[nH]2)CCCC3)c(C)c1 | – | – | · | –
CCn1nc(C)cc1-c1nnc(Sc2ncc([N+](=O)[O-])s2)n1C | 0.35µM | · | – | –
O=C(O)CC/C(=N\Nc1ccc(S(=O)(=O)N2CCOCC2)cc1[N+](=O)[O-])c1cccs1 | ? | – | – | 79.4µM
CNc1ccc(Br)cc(C(=O)/C=C/c2ccc3c(c2)OCO3)c1=O | 14µM | ? | – | –
O=C(Nc1ccc2nc(-c3cccs3)c(-c3cccs3)nc2c1)N1CCCC1 | – | · | · | –
O=C(Nc1ccc2nc(-c3ccco3)c(-c3ccco3)nc2c1)N1CCCCCC1 | 1.78µM | 10µM | – | –
CCc1ccc2oc(-c3cc(NC(=O)COc4ccc(C)cc4)ccc3O)nc2c1 | – | · | · | –
CC(C)c1nc(CN(C)C(=O)N[C@H](C(=O)N[C@@H](Cc2ccccc2)C[C@H](O)[C@H](Cc2ccccc2)NC(=O)OCc2cncs2)C(C)C)cs1 | · | 13µM | – | ·
CCCN1C(=O)C2(c3ccccc31)c1c(oc3ccc(F)cc3c1=O)C(=O)N2CCCOC(C)C (stereo unspecified) | – | · | · | –
N#CCC(=O)Nc1ccc(C(=O)OCC(=O)Nc2ccc3ccccc3c2)cc1 | – | · | · | –
Cc1cc(C)c2c(c1)NC(C(=O)O)C1CC=CC21 (stereo unspecified) | 3.98µM | · | – | –
NCCCS(=O)(=O)O | 11µM! | – | · | –
SMILES | rTrxR1 inhibitor | NPSR antag | GALK inh | TrxR1 substrate
Cc1cccc(OCC(=O)Nc2ccc(S(=O)(=O)N(Cc3ccccc3)c3ccccc3)cc2)c1 | – | · | · | –
COc1ccc(NC(=O)/C(Cl)=C(/Cl)S(=O)Cc2ccc(Cl)cc2)cn1 (stereo unspecified) | ? | 7.9µM | – | –
COc1cc(C(=O)CC2(O)C(=O)N(Cc3ccccc3Cl)c3ccccc32)cc(OC)c1OC (stereo unspecified) | – | · | · | –
CCCC1Nc2ccc(C(=O)O)cc2C2C=CCC12 (stereo unspecified) | 50µM | – | – | –
COc1ccc(CN2CCN(C(=O)c3cc(OC)c(OC)c(OC)c3)CC2)cc1OC | – | – | – | –
C=C(C)CN(CC)c1nc(N)c2c(N)nc3c(c2c1C#N)CC(=O)N3C12CC3CC(CC(C3)C1)C2 | – | 5.01µM | – | –
CCOC(=O)C1=C(CC)OC(N)=C(C#N)C1c1ccc(NC(C)=O)cc1 (stereo unspecified) | 45µM | – | · | –
CC(=O)Nc1ccc(Sc2ccc([N+](=O)[O-])o2)cc1 | 4.47µM | · | · | –
CC(CNC(=O)Cn1ncc2c3ccccc3n(Cc3cccc(Cl)c3)c2c1=O)c1ccccc1 (stereo unspecified) | – | · | · | –
CC(=O)/C(=C/c1ccccc1)C(=O)Nc1ccccc1C | 25µM | – | – | –
O=C(CCNc1ccc(Cc2ccncc2)cc1)c1ccc([N+](=O)[O-])cc1 | 16µM | – | – | –
O=c1c(C(c2ccc(Cl)cc2)c2c(O)nc3n(c2=O)CCS3)c(O)nc2n1CCS2 | 10µM | – | – | –
CCSc1nnc(NC(=O)c2ccc3ccccc3n2)s1 | – | 7.9µM | – | –
CCn1c2ccccc2c2cc(NC(=O)c3ccc(Br)o3)ccc21 | 18µM | – | – | –
CN(C)c1ccc(/C=C2\C=Cc3ccccc32)c(Cl)c1 | – | · | · | –
Cc1ccc2c(c1C)NC(C(=O)O)C1CC=CC21 (stereo unspecified) | 2.51µM | – | – | –
Cn1nc(-c2ccccn2)nc2c(=O)n(C)c(=O)nc1-2 | ? | 2.51µM | 1µM | 35.5µM
Cc1c(NC(=O)C(C)Sc2nc(N)cc(=O)[nH]2)c(=O)n(-c2ccccc2)n1C (stereo unspecified) | – | · | · | –
CC(=O)c1sc(N/N=C\c2ccccc2O)nc1C | – | 1.6µM | – | –
Cc1cc2c(cc1Cl)N(C(=O)Nc1ccc(Oc3cccnc3C)nc1)CC2 | ? | · | · | –
Cc1ccc(-n2c3nc(=O)n(C)c(=O)c-3cc3ccccc32)cc1 | – | – | – | –
Cc1ccc(CNC(=O)c2cc3c(=O)n(C)c4ccccc4c3n2C)o1 | ? | – | – | –
COc1cc(O)c(C(CCN2CCN(c3ccccc3)CC2)c2ccc3c(c2)OCO3)c(OC)c1 (stereo unspecified) | – | – | – | –
Cc1cc(NCCCCO)n2c(nc3ccccc32)c1C#N | – | – | – | –
C=C(CC[C@]12OC(C(=O)O)C(O)(C(=O)O)C(C(=O)O)(O1)C(OC(=O)/C=C/[C@@H](C)C[C@@H](C)CC)C2O)[C@@H](OC(C)=O)[C@H](C)Cc1ccccc1 (stereo partly specified) | – | · | · | –
SMILES | rTrxR1 inhibitor | NPSR antag | GALK inh | TrxR1 substrate
CN(CCC#N)c1ccc(/C=C/c2ccnc3ccccc23)cc1 | – | · | · | –
Oc1ccc(Nc2nc3ccccc3nc2Nc2ccc(O)cc2)cc1 | ? | 10µM | – | –
CC(C)c1ccc(S(=O)(=O)/N=C2/C=C(Sc3ncn[nH]3)C(=O)c3ccccc32)cc1 | ? | 10µM | – | 14.1µM
CC(C)c1nnc(NC(=O)c2nc(S(=O)(=O)Cc3ccccc3F)ncc2Cl)s1 | 50.1µM | · | – | –
CC(C)(O)C#Cc1ccc(C(=O)N2CCCC(CNS(=O)(=O)c3cccs3)C2)o1 (stereo unspecified) | 13µM | · | – | –
Clc1ccc2c(ccc[n+]2CCc2ccccc2)c1 | – | · | · | –[0.0914 µM]
Cc1cc2ccccc2c[n+]1C1CCCCC1 | – | · | · | –
Cc1ccc(-n2c(=O)[nH]c3sc4c(c3c2=O)CCCC4)cc1 | ? | · | · | –[2.29 µM]
C[C@H]1C[C@H]2[C@@H]3CCC4=CC(=O)C=C[C@]4(C)[C@@]3(F)[C@@H](O)C[C@]2(C)[C@@]1(O)C(=O)CO | – | · | · | –
Cc1ccc(NC(=O)CN2C(=O)N/C(=C/c3ccc(C)o3)C2=O)cc1 | ? | – | · | –
Cc1ccc(C)c(NC(=O)c2nc(S(=O)(=O)Cc3ccc(F)cc3)ncc2Cl)c1 | 1.6µM | · | · | –
CC(C)(C)C(=O)Nc1ccc(Sc2ccc([N+](=O)[O-])cc2)cc1 | – | – | – | –
CCN(CC)Cc1c(O)ccc2c1O/C(=C\C=C\c1ccccc1)C2=O | 70.8µM | – | – | –
